In all, about 48,000 compounds went through this assay and about 13,000 (27%) showed an effect of 50% or more. Some of the results follow.
These compounds were tested on Wolbachia pipientis (assay: Anti-Wolbachia Cell-Based Screen). Conditions: 5 µM.
Assay type: functional
Design: scale not given: in the data most compounds retested in dose-response had high values

Row | SMILES | Percent Effect
1 | CCn1c(C2CCCN(Cc3cc(C)cc(C)c3)C2)nn(C)c1=O (stereo unspecified) | 14.99%
2 | Cc1nn(CC(=O)Nc2ccc(F)cc2)c(N)c1C#N | -10.06%
3 | CNC(=O)[C@H]1C[C@H]2OCC[C@H]2N(Cc2ccc(C)o2)C1.O=C(O)C(F)(F)F | -19.44%
4 | O=C1CC(c2ccco2)c2sc(C(=O)O)c(-c3ccccc3)c2N1 (stereo unspecified) | 3.632%
5 | O=C(c1ccc(-n2ccnc2)nc1)N1CCCC(n2cccn2)C1 (stereo unspecified) | -14.33%
6 | N#Cc1ccc2c(c1)CN(C(=O)c1nc[nH]n1)C2c1cnco1 (stereo unspecified) | -15.48%
7 | CCc1n[nH]c(C2CN(C(=O)Cn3ccccc3=O)CCO2)n1 (stereo unspecified) | 10.71%
8 | O=S(=O)(NCCn1ccc(-c2ccccn2)n1)C1CCCCC1 | 96.49%
9 | Fc1ccc(CN2CCO[C@H]3[C@H](OCCN4CCCC4)CC[C@@H]32)cc1.O=C(O)C(F)(F)F.O=C(O)C(F)(F)F | -15.45%
10 | CN(CCCc1cnn(C)c1)C(=O)C1CCN(C(=O)C2CCC2)CC1 | 14.43%
11 | O=C(c1ccc(Cl)cc1)N1CCC(N2CCCOC2=O)CC1 | 100%
12 | O=C(NCc1nc2ccccc2[nH]1)c1cnn2c1OCCC2 | 8.573%
13 | CN1CCN(C(=O)c2cccn2C)Cc2cccnc21 | 105.6%
14 | CC(C)c1cc(CSCCC(=O)O)no1 | 33.59%
15 | COc1ncc(C2(O)CCN(Cc3c(F)cccc3F)CC2)c(OC)n1.Cl | 1.004%
16 | Cc1nnc(CN(Cc2ccc(Cl)c(Cl)c2)C(C)C)o1 | 6.742%
17 | CC(=O)NCC(=O)N(CCc1ccccc1)C1CCOC1 (stereo unspecified) | 3.358%
18 | CCOC1CCN(C(=O)NCc2ccc(C(=O)N(C)C(C)C)cc2)CC1 | -14.18%

Row | SMILES | Percent Effect
19 | O=C(O)C(F)(F)F.O=C(O)C(F)(F)F.c1ccc(OC2COC3(CCN(CC4CC4)CC3)C2)nc1 (stereo unspecified) | -30.37%
20 | CCCN1CC(NC(=O)Nc2nc(C)n(C(C)C)n2)CC1=O (stereo unspecified) | -10.65%
21 | CN(C)S(=O)(=O)N1C[C@@H]2CC[C@H](C1)N(Cc1ccc3[nH]ccc3c1)C2 | 10.36%
22 | CCc1nnsc1C(=O)N1CCN(CC(O)C(C)(C)C)CC1 (stereo unspecified) | 3.041%
23 | CC1(C)CN=C(N2CCN(CC3CCOC3)CC2)S1 (stereo unspecified) | 102.4%
24 | CCC(CN1CCCC1)NC(=O)C1(c2ccc(F)cc2)CC1 (stereo unspecified) | 125.8%
25 | COCC1CC2(CCN(C(=O)c3ccc(F)c(Cl)c3)CC2)CO1 (stereo unspecified) | -3.157%
26 | COc1nc(C)c(C(=O)NCc2cc(N3CCOCC3)ncn2)s1 | -8.084%
27 | C=C(Cl)CN1CCC(C(=O)c2cc(F)ccc2F)CC1 | -0.07038%
28 | O=C(O)CNC(=O)Cc1csc(-c2ccccc2F)n1 | 127.8%
29 | Cc1ncnc2c1CCN(CC1CCOC1)CC2.O=C(O)C(F)(F)F (stereo unspecified) | 17.43%
30 | Cn1cnnc1C1CCCN(C(=O)NCCCn2cccn2)C1 (stereo unspecified) | 106.2%
31 | Cc1ncsc1CN1C[C@@H]2COC[C@]2(C(=O)NCc2cccnc2)C1.O=C(O)C(F)(F)F.O=C(O)C(F)(F)F | 4.251%
32 | CCCC1(NC(=O)C(c2ccccc2C)N(C)C)CC1 (stereo unspecified) | 5.158%
33 | CN(C)S(=O)(=O)N1CCN(c2ccnc(N3CCCCC3)n2)CC1 | 2.063%
34 | Cc1nc(CN2CCCC(c3nccs3)C2)cs1 (stereo unspecified) | 114.8%
35 | CCc1nc(CN2CCCC(NCc3nnc(C4CC4)o3)C2)no1 (stereo unspecified) | 5.014%
36 | Cc1cnn(CC2CCCN2c2nn3cc(C)nc3s2)c1 (stereo unspecified) | 9.552%
